# Hits are enriched below; roughly 7.4% of the tested compounds scored in any of these assays.
# NPC1 promoter act – activators of NPC1 promoter. actives 2.4% (n = 320,000). Huh7 NPC1 promoter luciferase reporter, 24 h. Potency, µM (top dose mostly 9.22 µM), inactives show at the top dose activation, actives largely listed as activators; further: % of control where 0% means no effect; nearly all actives have a fitted effect of over 60% in size
#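 Stable NPC1-promoter luciferase Huh7 line; cpd (DMSO) 24 h, 37 °C, 5% CO2; Amplite luciferase reagent 10 min RT; luminescence readout. qHTS format.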
# Rab9 prom act – Rab9 promoter activation | Huh7 Rab9 promoter-luciferase reporter, luminescence, 24 h | Potency, µM (titrated, usually from 9.22 µM), for the others: at the highest dose activation, negative = inhibition, usual class: activators | actives 2.8% (n = 320,000) | AID 485297; further: % of control where 0% means no effect; nearly all actives have a fitted effect of over 60% in size
#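 Cell-based reporter: Huh7 stable for Rab9 promoter-driven luciferase, plated in reduced-serum medium with 10% FBS at 1500 cells/well, compound-treated 24 h at 37 °C, luminescence read after 10 min reagent.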
# FLuc modulator – inhibits or activates purified firefly luciferase, miR-21 counter-screen. purified FLuc, Km substrates, luminescence inhibition. P08659. Potency, µM (series often up to 57.5 µM), without a hit: top-dose activity change, negative = inhibition, usual class: inhibitors. actives 6.9% (n = 360,000);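 further: plate controls were vehicle for no effect and reference inhibitor for full effect; nearly all actives have a fitted effect of over 55% in size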
# Target sequence (P08659 whole entry, looked up): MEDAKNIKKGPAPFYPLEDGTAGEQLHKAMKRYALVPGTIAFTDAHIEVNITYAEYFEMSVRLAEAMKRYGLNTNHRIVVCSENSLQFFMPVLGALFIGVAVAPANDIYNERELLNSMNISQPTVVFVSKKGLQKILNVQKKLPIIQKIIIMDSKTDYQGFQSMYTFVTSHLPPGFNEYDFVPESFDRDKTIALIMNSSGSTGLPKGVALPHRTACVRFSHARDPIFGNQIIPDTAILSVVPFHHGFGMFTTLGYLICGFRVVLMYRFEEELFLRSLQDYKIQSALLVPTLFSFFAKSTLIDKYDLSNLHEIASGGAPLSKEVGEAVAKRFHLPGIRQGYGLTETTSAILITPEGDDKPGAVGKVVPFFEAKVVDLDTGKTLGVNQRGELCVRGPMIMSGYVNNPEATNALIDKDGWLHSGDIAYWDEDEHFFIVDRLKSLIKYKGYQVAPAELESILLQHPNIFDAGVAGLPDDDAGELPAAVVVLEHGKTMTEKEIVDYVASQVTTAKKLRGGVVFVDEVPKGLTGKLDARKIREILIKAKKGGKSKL
#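 Purified P. pyralis luciferase (10nM final) with 10uM D-luciferin and 10uM ATP (Km levels) in 50mM Tris acetate pH 7.5, 10mM Mg acetate, 0.01% Tween-20, 0.05% BSA; qHTS 6-point titration, ~60 µM downward; luminescence read.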
# SMN2 splice enh – enhancers of SMN2 splice variant expression; HEK293 SMN2-luciferase splicing reporter, luminescence, 30-36 h; Potency, µM (top dose mostly 46.1 µM), for inactives: at the top dose activity change, positive = activation, most hits filed as activators; actives 2.8% (n = 210,000); further: % of control where 0% means no effect; nearly all actives have a fitted effect of over 55% in size
#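 qHTS luciferase splicing reporter: luminescence rises when SMN2 exon 7 is included in transfected HEK293 cells. Compound exposure lasted 30-36 h at 37C, with 4.5 mM final sodium butyrate as control, followed by a ONE-Glo read.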
# ELG1 genotox – genotoxicity induction in ELG1-luciferase HEK293T cells. HEK293T ELG1-luciferase reporter, luminescence, 16 h. Potency, µM (highest dose often 46 µM), for the others: at the top dose activity change, positive = activation, usual class: activators. actives 1.3% (n = 330,000); further: % of control where 0% means no effect; nearly all actives have a fitted effect of over 60% in size
#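 Genotoxicity was scored as increased ELG1-luciferase reporter signal, measured by ONE-Glo luminescence (30 min, room temperature). Compound or vehicle exposure of the HEK293T reporter cells lasted 16 hr at 37°C.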
# Starred values were filed as active, the others as inactive; u = inconclusive; x = not tested or not shown; [ ] = dose if it differs, or a comment. The call rests on the fitted dose curve; in most records, active means well fitted curve in the direction sought with a large enough effect; inconclusive means small, poorly fitted or top-dose-only effect, or another doubt; inactive means no such curve, though single readings can be large; an effect the other way counts as inactive or inconclusive. Potency means the concentration at half of the fitted maximal effect.
SMILES,NPC1 promoter act,Rab9 prom act,FLuc modulator,SMN2 splice enh,ELG1 genotox
Cc1ccc(-c2cc(C(=O)NCCN3CCOCC3)no2)cc1,2%,3%,u,-4%,6%
Nn1c(SCC(=O)Nc2ccccc2F)nnc1-c1cccs1,-2%,-1%,2%,x,-9%
COC(=O)Cc1c(C)c2ccc(OCC(C)=O)c(C)c2oc1=O,u,u,u,13µM*,9.2µM*
O=C(CCc1ccccc1)Nc1ccccc1F,u,2.8µM*,12µM*,16µM*,u
COc1cccc2cc(C(=O)Nc3ccc(F)c(F)c3)c(=O)oc12,x,x,0%,2%,x
O=C(Nc1cccc(S(=O)(=O)Nc2ccccc2F)c1)c1ccc2ccccc2n1,-7%,-8%,19µM*,-20%,-14%
CCn1nc(NS(=O)(=O)c2ccccc2)c2cc3cc(C)ccc3nc21,0%,0%,15µM*,x,8%
S=C(Nc1ccc(Cl)cc1)NC1CCCCC1,29%,19%,15µM*,x,-4%
Cc1ccccc1C(=O)Nc1cccc(NC(=O)c2ccc(C(C)(C)C)cc2)c1,x,x,0.76µM*,u,x
O=c1c(Cl)c(N2CCOCC2)cnn1-c1nc2ccccc2[nH]1,2.5µM*,1.6µM*,11µM*,11µM*,u
COc1ccc(CNc2nc3ccccc3s2)cc1OC,u,u,24µM*,x,u
Cc1ccc2oc(=O)c3cnn(CC(=O)N4CCN(c5cc(Cl)ccc5C)CC4)c3c2c1,x,x,2%,-16%,x
C=NC(C(=O)NC1C(=O)N2C1SC(C)(C)C2C(=O)O)c1ccccc1 (configuration not stated),x,x,x,1%,x
CC(=O)c1ccc(NC(=O)Cn2c3ncccc3c(=O)n2-c2ccc(C)cc2)cc1,x,x,-9%,-6%,x
O=C(c1cc2c(=O)oc3ccccc3c2s1)N1CCOCC1,18%,22%,17µM*,10%,1%
CC(=O)Nc1ccc(S(=O)(=O)Nc2ccc3c(c2)C(=O)OC3)cc1,-1%,0%,-1%,6%,-6%
COc1cccc(/C=N/Nc2ccc([N+](=O)[O-])cn2)c1O,-23%,-25%,0.76µM*,x,2.6µM*
COc1ccc(C)cc1-n1nc2ccccc2n1,-5%,-1%,-5%,1%,2%
COC(=O)c1ccc(N2NC(=O)/C(=C/c3cc(OC)c(OC)c(OC)c3)C2=O)cc1,-1%,-1%[1.84 µM],19µM*,x,12%
Cc1ccc(NC(=O)c2ccc3c(c2)CCN3S(C)(=O)=O)cc1C,2.5µM*,4µM*,15µM*,x,9%
CN(C)C(=O)c1nc2ccccc2s1,10%,1%,u,18%,15%
Cc1ccc2oc(-c3cccc(N)c3)nc2c1,1µM*,0.63µM*,0.76µM*,x,2.3µM*
Cc1cccc(OCCn2c(=O)n(C)c3ccccc32)c1,3.2µM*,1.8µM*,15µM*,13µM*,6.5µM*
O=C(Nc1nc2c(s1)CCCC2=O)c1cnccn1,u,u,u,20µM*,23µM*
COc1cccc(-n2c(SCC(=O)Nc3cccc(Cl)c3)nc3c(oc4ccccc43)c2=O)c1,x,x,1%,-5%,x
SMILES,NPC1 promoter act,Rab9 prom act,FLuc modulator,SMN2 splice enh,ELG1 genotox
COC(CNC(=O)c1ccc2nc(-c3ccccc3)c(-c3ccccc3)nc2c1)OC,-2%,-3%,-14%,-10%,-4%
CC(C)(C)NC(=O)c1ccccc1-c1nc2ccccc2s1,-3%,-5%,-4%,x,-3%
COc1cccc(C(=O)N/N=c2\sc3ccccc3n2C)c1,1%,-4%,u,18%,3%
CCOc1ccc(-n2nc3ccc(N)cc3n2)cc1,u,14%,0.76µM*,x,u
COc1cccc(N=Nc2c(N)[nH]n3c(=O)cc(-c4ccccc4)nc23)c1,-1%,3%,11µM*,-86%,-8%
Cc1[nH]n(-c2ccccc2)c(=O)c1N=Nc1ccc2c(c1)OCCO2,u,4µM*,6µM*,18µM*,u
COc1cc(C#N)ccc1OC(=O)C1CCN(C(=O)c2ccc(F)cc2)CC1,-4%,2%,6%,x,1%

# Source: PubChem BioAssay
